Here are results for 32 compounds from PubChem BioAssay (NCATS).

Values joined by “and” are separate entries in the source; they are usually repeats but may differ in a detail not shown here. Equal entries are not always repeated. Inconclusive results are not listed. Entries that show only a call come without a potency. Active and inactive are the calls of the source. Calls follow the shape of the dose curve; as a rule, active = well fitted inhibition curve with a large enough effect; inconclusive = small, poorly fitted or top-dose-only effect; inactive = no such curve, though single readings can be large or run the other way.

One test is described as follows: ZIKV-mCherry secondary qHTS for Zika virus inhibitors (AID 1347158). Also: top concentration of the series differs between compounds. Particulars: Vero cells, ZIKV-mCherry infection imaging, 48-72 h; series mostly up to 49.2 µM. An outline of the steps: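 Read-out is percent infection: mCherry-positive Vero cells (nuclear-proximal intensity >450 RFU, 3 SD above negative controls) counted by high-content imaging of Hoechst-stained, PFA-fixed wells after 48-72 h with ZIKV-mCherry at MOI 1 and compound.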
(Quantitative high-throughput screening tests each substance at several concentrations.)
With `O=C(Nc1cccc(C(=O)OCc2cc(=O)n3nc(C4CC4)sc3n2)c1)c1cccc(Cl)c1`, the Potency result was “inactive”. On to `O=c1c(O)cc(C2Oc3cc(O)cc(O)c3CC2O)cc2c(C3Oc4cc(O)cc(O)c4CC3O)cc(O)c(O)c12` (stereo not given), for which the Potency result is “inactive”. Consider `N#C/C(=C\c1ccc(-c2ccc(Cl)c(C(=O)O)c2)o1)c1nc2ccccc2[nH]1`, for which the Potency result is “inactive”. Same read-out and setting: to `COc1cc(-c2ccc(N=Nc3ccc4c(S(=O)(=O)O)cc(S(=O)(=O)O)c(N)c4c3O)c(OC)c2)ccc1N=Nc1ccc2c(S(=O)(=O)O)cc(S(=O)(=O)O)c(N)c2c1O` belongs “inactive”; to `CCN(Cc1cccc(S(=O)(=O)O)c1)c1ccc(C(=C2C=CC(=[N+](CC)Cc3cccc(S(=O)(=O)O)c3)C=C2)c2ccc(O)cc2S(=O)(=O)O)cc1`, “inactive”; to `O=C(O)c1ccccc1-c1c2cc(I)c(=O)c(I)c-2oc2c(I)c(O)c(I)cc12`, “inactive”.

As to `CC(C)c1ccc(NC(=O)c2ccc3c(O)c(S(=O)(=O)c4ccccc4)c(=O)[nH]c3c2)cc1`, the Potency result was “inactive”. Same read-out and setting: the result for `O=C(OC1Cc2c(O)cc(O)cc2OC1c1cc(O)c(=O)c2c(O)c(O)cc(C3Oc4cc(O)cc(O)c4CC3OC(=O)c3cc(O)c(O)c(O)c3)c2c1)c1cc(O)c(O)c(O)c1` (stereo not given) reads “inactive”. As to `O=C(O)c1c(Br)c(Br)c(Br)c(Br)c1C1c2ccc(O)cc2Oc2cc(O)ccc21`, the Potency entry was “inactive”. On the same count and under the same terms, the result for `CC(C)(C)c1ccc(S(=O)(=O)c2cnc(SCC(=O)Nc3ccc4c(c3)OCCO4)[nH]c2=O)cc1` reads “inactive”; that for `Cc1c(C2(c3cc(C(C)C)c(O)c(Br)c3C)OS(=O)(=O)c3ccccc32)cc(C(C)C)c(O)c1Br`, “inactive”; that for `Cc1ccc2nc(-c3ccc(N=Nc4cc(S(=O)(=O)O)c5ccccc5c4O)cc3)sc2c1S(=O)(=O)O`, “inactive”. Still for that read-out and setting: the result for `Cc1ccc(-c2cc(C(F)(F)F)c(C#N)c(SCC(=O)O)n2)cc1` reads “inactive”; that for `O=C1c2ccc(O)c(O)c2C(=O)c2c(O)ccc(O)c21`, “inactive”. The same measure, in the same setting: to `COc1ccc2c(c1)Oc1nc(-c3ccc(C)s3)nc(SCC(=O)Nc3cccc(C(=O)O)c3)c1C2` belongs “inactive”; to `Cc1ccc(NC(=O)c2ccc3c(O)c(S(=O)(=O)c4ccccc4)c(=O)[nH]c3c2)cc1Cl`, “inactive”; to `COC(=O)c1ccc([C@H]2Nc3ccc(S(=O)(=O)Nc4cccc(C)c4)cc3[C@H]3C=CC[C@H]32)cc1`, “inactive”. As to `COc1ccc(NS(=O)(=O)c2ccc3c(c2)[C@H]2C=CC[C@H]2[C@@H](c2ccc(C(=O)O)cc2)N3)cc1`, the Potency result was “inactive”.

The next test can be described thus: Confirmatory screen NINDS Rhodamine qHTS for Zika virus inhibitors (AID 1347161). Also: nearly all actives have a fitted effect of over 60% in size. Also: potency is read from the fitted curve at half-maximal effect. To be noted: purified enzyme assay, Rhodamine110 substrate fluorescence, 15 min; series mostly up to 114 µM. An outline of the steps: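 Aprotinin served as in-plate control. Conditions: 25 nM linked NS2B-NS3, pH 8.0 Tris buffer, titrated compounds, 15 min preincubation and 15 min reaction with 1.5 microM Rhod110 substrate at room temperature.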
With `N#C/C(=C\c1ccc(-c2cc(Cl)ccc2Cl)o1)C(=O)Nc1ccccc1C(=O)O`, the Potency was 6.31 µM (active). On to `CCOC(=O)c1ccc(N2C(=O)c3n[nH]c(-c4cccs4)c3C2c2ccc(C(C)(C)C)cc2)cc1` (stereo not given), for which the Potency is 15.8 µM (active). The same measure, in the same setting: to `N#C/C(=C\c1ccc(-c2ccc(Cl)c(C(=O)O)c2)o1)c1nc2ccccc2[nH]1` belongs 22.4 µM (active); to `COc1cc(-c2ccc(N=Nc3ccc4c(S(=O)(=O)O)cc(S(=O)(=O)O)c(N)c4c3O)c(OC)c2)ccc1N=Nc1ccc2c(S(=O)(=O)O)cc(S(=O)(=O)O)c(N)c2c1O`, 2 µM (active). Take `CCN(Cc1cccc(S(=O)(=O)O)c1)c1ccc(C(=C2C=CC(=[N+](CC)Cc3cccc(S(=O)(=O)O)c3)C=C2)c2ccc(O)cc2S(=O)(=O)O)cc1`: the Potency is 3.55 µM (active). With `O=C(Nc1ccc(C(=O)Nc2ccc(C(=O)Nc3ccc(S(=O)(=O)O)c4cc(S(=O)(=O)O)cc(S(=O)(=O)O)c34)cc2)cc1)Nc1ccc(C(=O)Nc2ccc(C(=O)Nc3ccc(S(=O)(=O)O)c4cc(S(=O)(=O)O)cc(S(=O)(=O)O)c34)cc2)cc1`, the Potency is 2.24 µM (active) and 1.26 µM (active). Still for that read-out and setting: to `CCOC(=O)c1ccc(NC(=O)c2nc(SCc3ccccc3F)ncc2Cl)cc1` belongs “inactive”; to `O=C(O)c1ccccc1-c1c2cc(I)c(=O)c(I)c-2oc2c(I)c(O)c(I)cc12`, 3.16 µM (active); to `CC(C)c1ccc(NC(=O)c2ccc3c(O)c(S(=O)(=O)c4ccccc4)c(=O)[nH]c3c2)cc1`, 3.98 µM (active).

Regarding `Cc1ccc(-c2nnc(Nc3ccc(O)cc3)c3ccccc23)cc1S(=O)(=O)NCc1nc2ccccc2[nH]1`, the Potency result was “inactive”. Still for that read-out and setting: the result for `O=C(OC1Cc2c(O)cc(O)cc2OC1c1cc(O)c(=O)c2c(O)c(O)cc(C3Oc4cc(O)cc(O)c4CC3OC(=O)c3cc(O)c(O)c(O)c3)c2c1)c1cc(O)c(O)c(O)c1` (stereo not given) reads 11.2 µM (active); that for `CCOC(=O)c1ccccc1NC(=O)CSc1ccc(-c2sc(-c3ccccc3)nc2C)nn1`, “inactive”; that for `COC(=O)C1=C(c2ccccc2)c2ccccc2S(=O)(=O)N1CC(=O)Nc1ccccc1C(F)(F)F`, “inactive”. As to `CC(C)(C)c1ccc(S(=O)(=O)c2cnc(SCC(=O)Nc3ccc4c(c3)OCCO4)[nH]c2=O)cc1`, the Potency is 6.31 µM (active). `CCOC(=O)c1ccc(N2C(=O)c3n[nH]c(-c4cccs4)c3C2c2ccc(Cl)cc2Cl)cc1` (stereo not given): the Potency is 25.1 µM (active). `Cc1c(C2(c3cc(C(C)C)c(O)c(Br)c3C)OS(=O)(=O)c3ccccc32)cc(C(C)C)c(O)c1Br`: the Potency was 5.62 µM (active). For `Cc1ccc2nc(-c3ccc(N=Nc4cc(S(=O)(=O)O)c5ccccc5c4O)cc3)sc2c1S(=O)(=O)O`, the Potency was 2.82 µM (active). The same measure, in the same setting: to `CCS(=O)(=O)c1cccc(C(=O)Nc2ccc(-c3nc4ccccc4s3)c(O)c2)c1` belongs 15.8 µM (active). On the same count and under the same terms, to `O=C(CNC(=O)c1ccccc1F)OCc1cc(=O)n2nc(C3CCCCC3)sc2n1` belongs “inactive”. As to `O=C1c2ccc(O)c(O)c2C(=O)c2c(O)ccc(O)c21`, the Potency is 5.62 µM (active). For the compound `COc1ccc2c(c1)Oc1nc(-c3ccc(C)s3)nc(SCC(=O)Nc3cccc(C(=O)O)c3)c1C2`, the Potency is 5.62 µM (active). Regarding `Cc1ccc(NC(=O)c2ccc3c(O)c(S(=O)(=O)c4ccccc4)c(=O)[nH]c3c2)cc1Cl`, the Potency was 6.31 µM (active). On the same count and under the same terms, the result for `Nc1c(N=Nc2ccc([N+](=O)[O-])cc2)c(S(=O)(=O)O)cc2cc(S(=O)(=O)O)c(/C=C/c3ccccc3)c(O)c12` reads 2.82 µM (active); that for `CCOC(=O)c1ccc(CN(Cc2ccccc2C)S(=O)(=O)c2ccc(F)c(C(=O)Nc3cccc(OC)c3)c2)cc1`, “inactive”; that for `COC(=O)c1ccc([C@H]2Nc3ccc(S(=O)(=O)Nc4cccc(C)c4)cc3[C@H]3C=CC[C@H]32)cc1`, 25.1 µM (active).

As to `CCOC(=O)c1ccc(CN(Cc2ccc(F)cc2)S(=O)(=O)c2cc(C(=O)Nc3cccc(C(F)(F)F)c3)ccc2F)cc1`, the Potency result was “inactive”.

Turning to `Cc1ccc(OCC(=O)Nc2ccccc2C(=O)OCc2cc(=O)n3nc(C4CC4)sc3n2)cc1`, the Potency entry was “inactive”.
